Measured values from PubChem BioAssay AID624255 (Broad Institute, 2012).
Values joined by “and” are separate entries in the source; they are usually repeats but may differ in a detail not shown here. Identical values can stand only once. Screen size: about 77,000 compounds; about 4,600 (6%) were called active. Roughly 1% stayed inconclusive and do not appear here. Only a selection was taken, and actives are over-represented in it overall. Values without a mark were called inactive.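 The calls were made as follows: active = mean inhibition above about 93%, with at least 55% of replicates each passing it (limit read from the data, passing the limit was not always enough); inconclusive = only one of those two conditions holds; inactive = neither condition holds.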

Test: growth inhibition of T. cruzi in host fibroblasts – cell-based, beta-gal Tulahuen parasites, NIH3T3 host, luminescence, primary screen (AID 624255)
Conditions: T. cruzi beta-gal in NIH3T3, GalScreen luminescence, 90 h; at 8.34 µM; active compounds read high

Compound	inhibition
O=C(CN1CCOCC1)N1CCCCN2[C@@H](CO)[C@H](c3ccc(-c4ccccc4)cc3)[C@@H]2C1	112% (active)
O=C(Nc1cc(Cl)cc(Cl)c1)N[C@@H]1CC[C@H](CCNS(=O)(=O)c2cccc(F)c2)O[C@H]1CO	17.2%
Cc1cccc(-c2ccc([C@H]3[C@@H](CO)N4CCCCN(Cc5cncnc5)C[C@H]34)cc2)c1	104% (active)
C[C@H]1CN([C@@H](C)CO)C(=O)c2cc(-c3ccccc3)cnc2O[C@H]1CN(C)C(=O)C1CCOCC1	60.3%
C[C@@H]1CN([C@H](C)CO)C(=O)c2cc(-c3ccccc3)cnc2O[C@H]1CN(C)C(=O)Nc1ccccc1	-81.2%
C[C@H](CO)N1C[C@H](C)[C@@H](CN(C)C(=O)Nc2ccnc(N3CCOCC3)c2)OCc2ccccc2-c2ccccc2C1=O	113% (active)
O=C([C@@H]1[C@@H](CO)[C@@H]2Cn3c(ccc(-c4ccccc4F)c3=O)[C@H]1N2C(=O)C1CCC1)N1CCCCC1	-49%
C[C@H](CO)N1C[C@H](C)[C@@H](CN(C)Cc2ccccc2)Oc2ccc(NC(=O)Nc3ccc4c(c3)OCO4)cc2C1=O	8.73%
CCC(=O)N1C[C@H](C)[C@H](OC)CN(C)C(=O)c2ccc(NC(=O)Nc3cccc(F)c3)cc2OC[C@@H]1C	24.9%
CNC(=O)C[C@H]1CC[C@@H]2[C@H](COc3ccc(NC(=O)C(C)C)cc3C(=O)N2C)O1	-65%
C[C@@H]1CN([C@H](C)CO)C(=O)c2cc(NC(=O)Nc3ccccc3)ccc2O[C@@H]1CN(C)Cc1ccc(Cl)c(Cl)c1	-114%
CN(C)CC#Cc1ccc([C@H]2[C@@H](CO)N(C(=O)C3CCC3)[C@H]2C#N)cc1	69.2%
CC(C)C#Cc1ccc([C@H]2[C@H](CO)N3CCCCN(C(=O)c4ccc(F)cc4)C[C@@H]23)cc1	80.8%
COc1ccc(NC(=O)Nc2ccc3c(c2)C(=O)N([C@H](C)CO)C[C@@H](C)[C@H](CN(C)C(=O)Nc2ccc(C(F)(F)F)cc2)OCCCC[C@@H](C)O3)cc1	121%
CNC[C@H]1OCCCC[C@H](C)Oc2ccc(NC(=O)Nc3c(C)noc3C)cc2C(=O)N([C@H](C)CO)C[C@H]1C	104% (active)
CCNC(=O)Nc1ccc2c(c1)C(=O)N(C)[C@@H]1CC[C@@H](CC(=O)NCCOC)O[C@@H]1CO2	4.1%
COc1cccc(NC(=O)N2CC[C@@H]3[C@@H](CO)N(C)c4ccc(-c5cccc(F)c5)cc4[C@@H]32)c1	30.5%
CC=Cc1ccc2n(c1=O)C[C@@H]1[C@@H](CO)[C@H](C(=O)NCC(F)(F)F)N(CCc3ccccc3)[C@H]21 (mixture of isomers)	47.7%
O=C(NCc1ccccn1)[C@@H]1[C@@H](CO)[C@@H]2Cn3c(ccc(/C=C/c4ccccc4)c3=O)[C@H]1N2CC1CC1	110% (active)
CCCC#Cc1ccc([C@H]2[C@@H](CO)N(C(=O)C3CC3)[C@H]2C#N)cc1	74.3%
CC(C)C#Cc1ccc2c(c1)O[C@@H](CN(C)C(=O)NC(C)C)[C@H](C)CN([C@H](C)CO)S2(=O)=O	55.8%
O=C(C[C@@H]1CC[C@H]2[C@@H](COC[C@@H](O)CN2C(=O)c2ccc3c(c2)OCO3)O1)NC1Cc2ccccc2C1	-11.4%

Compound	inhibition
N#Cc1cccc(-c2ccc3c(c2)[C@H]2[C@H](CCN2Cc2ccc4c(c2)OCO4)[C@@H](CO)N3)c1	27.1%
COc1ccc(S(=O)(=O)N(C)C[C@H]2Oc3c(NC(=O)Nc4cccc5ccccc45)cccc3C(=O)N([C@@H](C)CO)C[C@H]2C)cc1	128% (active)
CO[C@@H]1CN(C)C(=O)c2ccc(NC(=O)Nc3c(C)noc3C)cc2OC[C@H](C)N(CC2CC2)C[C@H]1C	91.1%
Cc1ccc(S(=O)(=O)N2C[C@@H](O)COC[C@@H]3O[C@@H](CC(=O)N[C@H]4CCN(Cc5ccccc5)C4)CC[C@H]32)cc1	-6.53%
CN1CCN(C(=O)C[C@H]2C[C@@H]3c4cc(NC(=O)Nc5ccc(C(F)(F)F)cc5)ccc4O[C@@H]3[C@H](CO)O2)CC1	-59.1%
O=C(C1CCOCC1)N1C[C@H]2[C@@H](c3ccccc31)[C@@H](CO)N2Cc1ccccc1F	-22.5%
CN(C)CC#Cc1ccc([C@H]2[C@H]3CN(S(=O)(=O)c4ccccc4F)CCCCN3[C@H]2CO)cc1	106% (active)
CO[C@@H]1CN(C)C(=O)c2ccc(NC(=O)c3ccc(F)cc3)cc2OC[C@H](C)N(C(=O)c2ccc(F)cc2)C[C@@H]1C	33.4%
C[C@@H]1CCCCO[C@H](CN(C)Cc2ccc(C(F)(F)F)cc2)[C@H](C)CN([C@H](C)CO)C(=O)c2cc(NC(=O)Nc3ccc(F)cc3)ccc2O1	103% (active)
C[C@@H]1CN([C@H](C)CO)S(=O)(=O)c2ccc(C#CC3CCCCC3)cc2O[C@H]1CN(C)C(=O)Cc1ccncc1	92.8% and 91.8%
COc1ccc(NC(=O)N(C)C[C@H]2Oc3cc(-c4ccncc4)ccc3S(=O)(=O)N([C@@H](C)CO)C[C@H]2C)cc1	53.3%
CN(C)CC(=O)Nc1ccc2c(c1)[C@@H]1C[C@H](CC(=O)NCC3CC3)O[C@@H](CO)[C@@H]1O2	-19.8%
C[C@@H](O)C#Cc1ccc([C@H]2[C@H](CO)N3CCCCN(C(=O)c4ccc(F)cc4)C[C@@H]23)cc1	-25.9%
COCC(=O)N1[C@H](CO)[C@@H](c2ccc(C#Cc3ccccc3F)cc2)[C@@H]1C#N	97.7% (active)
Cc1ccc(-c2ccc3c(c2)O[C@H](CN(C)C)[C@@H](C)CN([C@H](C)CO)S3(=O)=O)cc1	107% (active)
CCNC(=O)[C@@H]1[C@@H](CO)[C@@H]2Cn3c(ccc(-c4ccncc4)c3=O)[C@@H]2N1Cc1cc(F)ccc1F	80.1%
O=C(Nc1ccc(Cl)cc1)N1C[C@@H]2[C@H](c3ccccc31)[C@@H](CO)N2C(=O)c1cccnc1	-10.9%
CN(C)C(=O)[C@@H]1[C@@H](CO)[C@@H]2Cn3c(cccc3=O)[C@@H]2N1C(=O)C1CCC1	-8.64%
O=C(C[C@H]1CC[C@@H]2[C@H](COC[C@@H](O)CN2C(=O)Nc2ccc(C(F)(F)F)cc2)O1)NCCc1ccncc1	57%
C[C@H](CO)N1C[C@H](C)[C@@H](CN(C)S(=O)(=O)c2cccs2)OCc2ccccc2-c2ccccc2C1=O	24.1%
O=C(NCC1CC1)[C@H]1[C@H](CO)[C@H]2Cn3c(ccc(/C=C/c4ccccc4)c3=O)[C@@H]1N2C(=O)C1CCC1	-126%
C/C=C/c1ccc([C@H]2[C@@H](CO)N[C@@H]2CN(CC)C(=O)CN2CCOCC2)cc1	-25.4%

Compound	inhibition
COc1ccccc1S(=O)(=O)N1CC[C@@H]2[C@H]1c1cc(-c3ccccc3)ccc1N[C@@H]2CO	71.9%
CCCC#Cc1ccc([C@@H]2[C@@H](C#N)N(C(=O)C3CCCC3)[C@@H]2CO)cc1	102% (active)
C[C@@H]1CCCCO[C@H](CN(C)C(=O)CCC(F)(F)F)[C@H](C)CN([C@H](C)CO)C(=O)c2cc(NS(C)(=O)=O)ccc2O1	107% (active)
C[C@@H]1CN([C@@H](C)CO)C(=O)c2ccccc2-c2ccccc2CO[C@H]1CN(C)C(=O)Nc1ccccc1	24.6%
O=S(=O)(Cc1ccccc1)N1CCCCN2[C@@H](CO)[C@@H](c3ccc(-c4ccc(F)cc4)cc3)[C@@H]2C1	98.2% (active)
Cc1ccc(S(=O)(=O)N(C)C[C@H]2OCc3ccccc3-c3ccccc3C(=O)N([C@@H](C)CO)C[C@@H]2C)cc1	81.8%
C[C@@H]1CCCCO[C@H](CN(C)S(=O)(=O)c2cccs2)[C@H](C)CN([C@@H](C)CO)C(=O)c2cc(NS(=O)(=O)c3cccs3)ccc2O1	-8.67%
CO[C@@H]1CN(C)C(=O)c2ccc(NC(=O)Nc3ccccc3)cc2OC[C@@H](C)N(C(=O)CN(C)C)C[C@H]1C	-44.4%
C[C@@H]1CN([C@H](C)CO)S(=O)(=O)c2ccc(C#CC(C)(C)O)cc2O[C@@H]1CN(C)Cc1ccccc1	34.1%
COc1ccc(-c2ccc([C@H]3[C@H]4CN(C(=O)c5ccc6c(c5)OCO6)CCCCN4[C@H]3CO)cc2)cc1	117% (active)
CCCN(C)C[C@@H]1Oc2cc(C#CCc3ccccc3)ccc2S(=O)(=O)N([C@H](C)CO)C[C@@H]1C	80.1%
CCCN1C[C@H](C)[C@H](OC)CN(C)C(=O)c2cc(NC(=O)C3CCOCC3)ccc2OC[C@@H]1C	-22.2%
CCC(=O)N1C[C@H](C)[C@@H](OC)CN(C)C(=O)c2cc(NC(=O)c3cnccn3)ccc2OC[C@@H]1C	11%
C[C@H]1CN([C@@H](C)CO)S(=O)(=O)c2ccc(C#Cc3cccc(F)c3)cc2O[C@@H]1CN(C)S(=O)(=O)c1cn(C)cn1	102% (active)
CO[C@@H]1CN(C)C(=O)c2cc(NC(=O)c3ccccc3)ccc2OC[C@H](C)N(C(=O)CN(C)C)C[C@H]1C	-60.5%
Cn1cnc(CCNC(=O)C[C@H]2CC[C@@H]3[C@H](COC[C@@H](O)CN3C(=O)Nc3ccc(Cl)cc3)O2)c1	33%
C[C@@H]1CCCCO[C@H](CN(C)S(=O)(=O)c2cn(C)cn2)[C@@H](C)CN([C@@H](C)CO)C(=O)c2cc(NC(=O)CCC(F)(F)F)ccc2O1	28.2%
C[C@@H]1CCCCO[C@@H](CN(C)C(=O)NC2CCCCC2)[C@@H](C)CN([C@@H](C)CO)C(=O)c2cc(NC(=O)C3CCCCC3)ccc2O1	69.2%
CN1C(=O)c2cc(NS(=O)(=O)c3ccc(F)cc3)ccc2OC[C@@H]2O[C@@H](CC(=O)O)CC[C@H]21	20.4%
C[C@@H]1CN([C@H](C)CO)C(=O)c2cc(NC(=O)c3ccccc3)ccc2O[C@@H](C)CCCCO[C@H]1CN(C)C(=O)c1ccncc1	-20.8%
